Experimental data: PubChem BioAssay (NCI)
Compounds without any hit were thinned out: in the full panel of roughly 83,000, 20% have a hit.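 Treatment: one concentration, 48 hours, 96-well format. Scoring: percent growth, with anything below 10 considered active.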 A number with no mark means an inactive call. Active and inactive are the calls of the source.

What follows are molecules tested on NCI-H23 lung (assay: NCI-60 one-dose screen, 48 h (100 = growth as untreated, 0 = no growth, -100 = all killed)). Settings: 10 µM unless noted.

Question: How did the growth turn out when `Clc1nc(N2CCC[N+]3(CC2)CC[N+]2(CCCNCC2)CC3)nc(N2CCC[N+]3(CC2)CC[N+]2(CCCNCC2)CC3)n1` (configuration not stated) was run?
Answer: The growth was 89.2%.

Question: For `O=C(Nc1ccccc1CNc1nc(Nc2ccc(OCCN3CCCC3)cc2)ncc1Cl)NC1CCCCC1`, which growth is on record?
Answer: The growth was 87.2%.

Question: With `Cc1nc2c(c(-c3ccccc3)n1)Cc1c(ccc3ccccc13)O2` as the molecule, how does the growth read?
Answer: The growth was 97.8%.

Question: How did the growth turn out when `COC(CCP(=O)(c1ccccc1)c1ccccc1)(C(=O)c1ccccc1)c1ccccc1` (configuration not stated) was run?
Answer: Its growth is 77.3%.

Question: Which growth does the source give for `Nc1ncc(-c2ccc3ncnc(N4CCc5cc(F)c(Cl)cc54)c3c2)cc1C=O` here?
Answer: Its growth is 31.6%.

Question: With `CC(C)(C)n1cc(-c2ccnc(NCCNS(=O)(=O)c3ccc(C(F)(F)F)cc3)c2)c(-c2ccccc2)n1` as the molecule, how does the growth read?
Answer: Its growth is 83%.

Question: How did the growth turn out when `Clc1ccc(C2=Nn3c(nnc3-c3cc(Cl)cc(Cl)c3Cl)SC2)cc1` was run?
Answer: Its growth is 65.8%.

Question: With `O=C(NC1CCCCCC1)c1ccc2c(=O)n3c(nc2c1)CCCCC3` as the molecule, how does the growth read?
Answer: The growth was 97.7%.

Question: With `C=C1C(=O)O[C@H]2[C@H]1CC/C(CNC(=O)/C=C/c1cc(OC)c(OC)c(OC)c1)=C\CC[C@@]1(C)O[C@@H]21` as the molecule, how does the growth read?
Answer: Its growth is -31.3% (active).

Question: `Cc1c(CC(=O)Nc2ccccc2)nnn1-c1ccccc1` was tested. Which growth did it give?
Answer: Its growth is 100%.

Question: With `CCn1c2ccccc2c2cc(C(O)c3cccc4ncccc34)ccc21` (configuration not stated) as the molecule, how does the growth read?
Answer: Its growth is -42.3% (active).

Question: `CSc1nc(CC(C)C)c(C#N)c(=O)n1C` was tested. Which growth did it give?
Answer: Its growth is 66.8%.

Question: Which growth does the source give for `Oc1c(Cl)cc(Cl)c2ccc(CN3CCNCC3)nc12` here?
Answer: The growth was 52.7%.

Question: With `CO[C@H]1CC(c2ccc[nH]2)=N[C@]12O[C@@H](C)C[C@@H]1CCCCCCCc3ccc([nH]3)[C@H]12` as the molecule, how does the growth read?
Answer: Its growth is 28.1%.

Question: `Nc1c(C(=O)c2ccc(Cl)cc2)sc(Nc2ccccc2)c1-c1nc2ccccc2s1` was tested. Which growth did it give?
Answer: The growth was 17%.

Question: `Cn1nc(-c2ccc(Cl)cc2)nc2c(=O)n(C)c(=O)nc1-2` was tested. Which growth did it give?
Answer: The growth was -45% (active).

Question: With `Cc1ccc(C2=Nc3c(N)nc(N)nc3NC(c3cccc(Nc4ccnc5cc(C(F)(F)F)ccc45)c3)C2)cc1` (configuration not stated) as the molecule, how does the growth read?
Answer: Its growth is 39.4%.

Question: With `COC(=O)[C@H](C)NC(=O)c1ccc(NC(=O)c2[nH]c(C)c(Cl)c2Cl)c(OCCN)c1` as the molecule, how does the growth read?
Answer: The growth was 106%.

Question: For `CC(C)=CC(=O)C1C(=O)c2ccccc2C1=O`, which growth is on record?
Answer: Its growth is 96.4%.

Question: How did the growth turn out when `C=CCn1c(SCC(=O)Nc2ccc(C(=O)/C=C/c3ccc(Cl)cc3)cc2)nnc1-c1ccc(Cl)c(Cl)c1` was run?
Answer: The growth was 85%.

Question: `CC(C)n1cc(C2=C(c3cccc4ccccc34)C(=O)NC2=O)c2cc(Br)ccc21` was tested. Which growth did it give?
Answer: Its growth is 49%.

Question: With `CC1(C)C2=C(C(=O)N1Cc1ccccc1)C(c1ccco1)N(C(=O)C1CCC1)CCN2` (configuration not stated) as the molecule, how does the growth read?
Answer: Its growth is 95.8%.

Question: `COc1cc(OC)cc(C(=O)Nc2cnc(Nc3ccc(N4CCOCC4)nc3)nc2Oc2ccc(C(F)(F)F)cc2)c1` was tested. Which growth did it give?
Answer: The growth was 82%.

Question: With `C=C(c1ccc(C(=O)O)c(F)c1)c1cc2c(cc1C)C(C)(C)C=CC2(C)C` as the molecule, how does the growth read?
Answer: The growth was 76.2%.

Question: `O=C1c2c(c3c4cc(F)ccc4oc3c3[nH]c4ccccc4c23)C(=O)N1O` was tested. Which growth did it give?
Answer: The growth was 23.4%.

Question: How did the growth turn out when `CCCN1C(=O)N(CCC)C2C1NC(=S)N2/N=C/C=C/c1ccccc1OC` (configuration not stated) was run?
Answer: Its growth is 36.4%.

Question: `O=C(Nc1ccccc1)Nc1ccccc1CNc1nc(Nc2ccc(OCCN3CCCC3)cc2)ncc1Cl` was tested. Which growth did it give?
Answer: Its growth is 68.1%.

Question: For `O=C1NC(=O)C(=Cc2cc(-c3ccc(Cl)cc3)n(-c3ccccc3)n2)C(=O)N1`, which growth is on record?
Answer: Its growth is 99.3%.

Question: With `COc1ccc(-c2nc3cc(C(=O)NC4CCCCC4)ccc3n2C2CCCCC2)cc1` as the molecule, how does the growth read?
Answer: Its growth is 92.5%.

Question: With `O=c1ccc2c(ccc3ncccc32)o1` as the molecule, how does the growth read?
Answer: The growth was 106%.

Question: How did the growth turn out when `CC/C(=C(/c1ccc(Cl)cc1)c1ccc(OCCN(CC)CC)cc1)c1ccc(OC)cc1` was run?
Answer: The growth was 48.7%.

Question: `COc1ccc(N2C(=O)/C(=C/C(Cl)=C/c3ccc([N+](=O)[O-])cc3)SC2=S)cc1` was tested. Which growth did it give?
Answer: Its growth is -1.85% (active).

Question: Which growth does the source give for `CCOC(=O)CC1CSC(N/N=C(/C)c2cccc(C(F)(F)F)c2)=N1` (configuration not stated) here?
Answer: The growth was 103%.

Question: With `CSc1nc(N)c2c(n1)NC(c1ccccc1)C1CCc3ccccc3C1=N2` (configuration not stated) as the molecule, how does the growth read?
Answer: The growth was 39.4%.

Question: With `COc1cc2cc(Oc3ccc(NC(=O)Nc4ccc(F)c(C(F)(F)F)c4)cc3)c(C)nc2cc1OCCN1CCCCC1` as the molecule, how does the growth read?
Answer: The growth was 34.2%.

Question: `O=C(Nc1ncc(Cc2ccccc2)s1)c1cc(-c2ccccc2)nc2ccccc12` was tested. Which growth did it give?
Answer: The growth was 89.3%.

Question: `CN1CCN(Cc2ccc(NC(=O)c3cncc(C#Cc4cnc(N)c5ncccc45)c3)cc2Cl)CC1` was tested. Which growth did it give?
Answer: Its growth is 57.3%.
